Bioassay records deposited in PubChem BioAssay by National Center for Advancing Translational Sciences (NCATS).
The sample as a whole holds a higher share of hits than the screen did.
Tb PGK inh – qHTS Assay to Find Inhibitors of Phosphoglycerate Kinase. Phosphoglycerate kinase, glycosomal (Trypanosoma brucei brucei), P07378. PGK/GAPDH coupled, Kinase-Glo luminescence, 60 min. Potency, µM (top dose mostly 57.5 µM), actives largely listed as inhibitors. actives 0.043% (n = 380,000). AID 602233, 2012; further: nearly all actives have a fitted effect of over 60% in size
Target sequence (P07378 whole entry, looked up): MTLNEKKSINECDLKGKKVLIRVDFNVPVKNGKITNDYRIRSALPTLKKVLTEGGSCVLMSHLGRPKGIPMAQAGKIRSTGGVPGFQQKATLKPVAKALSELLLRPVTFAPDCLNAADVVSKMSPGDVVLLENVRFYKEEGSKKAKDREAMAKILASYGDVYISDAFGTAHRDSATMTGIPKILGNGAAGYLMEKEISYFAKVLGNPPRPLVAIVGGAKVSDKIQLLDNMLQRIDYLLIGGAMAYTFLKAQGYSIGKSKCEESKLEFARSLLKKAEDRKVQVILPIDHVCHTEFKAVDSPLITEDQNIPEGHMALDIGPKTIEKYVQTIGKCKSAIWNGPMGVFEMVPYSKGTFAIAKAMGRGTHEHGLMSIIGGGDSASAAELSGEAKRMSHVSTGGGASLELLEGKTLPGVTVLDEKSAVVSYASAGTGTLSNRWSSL
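Luminescent ATP detection (Kinase-Glo Plus) follows a 60-minute room-temperature incubation, with wells lacking PGK as controls. Buffer: 100 mM TEA (pH 7.6), 5 mM MgCl2, 0.01% Tween-20. Coupling enzyme GAPDH (100 nM final) supplies unstable 1,3-BPG in-well.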
PI5P4Ka inh – qHTS for Inhibitors of phosphatidylinositol 5-phosphate 4-kinase (PI5P4K). PI5P4Kalpha enzyme, ADP-Glo luminescence, 60 min; hits give low values. AID 652105, 2013. max response, %. actives 1.2% (n = 330,000). Phosphatidylinositol 5-phosphate 4-kinase type-2 alpha (Homo sapiens), P48426; active means max response of -50% or lower; inconclusive means between -30% and -50%; inactive means -30% or higher; further: value at the top dose of about 77 µM
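Luminescence from ADP-Glo served as readout of PI5P4Kalpha activity in a qHTS format. Reaction: enzyme, substrate, compound, ATP at 5 microM final, 60 min at RT.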
Pin1 inh – qHTS Assay to Find Inhibitors of Pin1; Pin1 FP peptide displacement, HiFluor488, 10 min; Potency, µM (titrated, usually from 115 µM), most hits filed as inhibitors; actives 0.009% (n = 390,000); active means well fitted inhibition curve with a large enough effect in the polarisation, with a control signal flat, not every such curve was filed as active; inconclusive means small, poorly fitted or top-dose-only effect, or effect the other way, or a change in a side signal; inactive means no such curve, though single readings can be large or run the other way; the % refers to the polarisation
Target sequence (Q13526 whole entry, looked up): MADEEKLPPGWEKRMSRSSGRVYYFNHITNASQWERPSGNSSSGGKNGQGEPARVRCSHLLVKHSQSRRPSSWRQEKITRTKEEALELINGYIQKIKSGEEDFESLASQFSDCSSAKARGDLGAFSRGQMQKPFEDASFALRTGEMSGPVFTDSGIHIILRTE
PI4K2A block – qHTS for small molecular inhibitors of PI4K2A | activity change, negative = inhibition, % at 76.9 µM | purified PI4K2A, ADP-Glo luminescence, 1 h; hits give low values | actives 0.13% (n = 420,000) | Phosphatidylinositol 4-kinase type 2-alpha (Homo sapiens), Q9BTU6 | AID 1346378, 2018; in the data active means activity change below about -50%; inconclusive means mostly about -30% to -49%
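ADP-Glo luminescence measured ADP generated by PI4K2A enzyme (4 ug/mL before mixing) with 1.2 mM PI substrate (pre-mix) and 300 microM ATP (pre-mix). Tris pH7.5 buffer with MgCl2, Triton X-100; 1 h reaction at ambient temperature.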
Tb PFK inh – qHTS Assay to Find Inhibitors of T. brucei phosphofructokinase; ATP-dependent 6-phosphofructokinase (Trypanosoma brucei brucei), O15648; T. brucei PFK, ADP-Glo luminescence; Potency, µM (top dose mostly 57.5 µM), usual class: inhibitors; actives 0.17% (n = 330,000); AID 485367, 2010; further: nearly all actives have a fitted effect of over 60% in size
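1.25 nM PFK with 0.5 mM F6P and 0.1 mM ATP in 0.1 M TEA pH 8.0, 5 mM MgCl2, incubated 45 min at room temperature; ADP measured by ADP-Glo luminescence; compounds titrated up to 57 uM.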
Hits are given with their value. Unless noted, the call rests on the fitted dose curve; in most records, active means well fitted curve in the direction sought with a large enough effect; inconclusive means small, poorly fitted or top-dose-only effect, or another doubt; inactive means no such curve, though single readings can be large; an effect the other way counts as inactive or inconclusive.

Screening O=c1cc(CCc2ccccc2)[nH]c(=O)[nH]1 returned PI5P4Ka inh inactive and PI4K2A block inactive.
O=C1CCCC2=C1C(c1ccco1)Nc1ccc3ccccc3c12 (stereo unspecified) was read as Tb PGK inh inconclusive, PI5P4Ka inh -64.4, PI4K2A block inactive and Tb PFK inh inconclusive.
`CNc1nc(NCc2ccc(C)cc2C)c2sccc2n1` gave PI5P4Ka inh inactive and PI4K2A block inactive.
O=C(N/N=C/c1cn(Cc2cccc(F)c2)c2ccccc12)c1cc(O)cc(O)c1 was read as Tb PGK inh 4.47µM, PI5P4Ka inh -104.3, PI4K2A block inactive and Tb PFK inh inconclusive.
Screening O=c1cc(S(=O)(=O)Cc2ccccc2)[nH]c(=O)[nH]1 returned Tb PGK inh inactive, PI5P4Ka inh -65.7, Pin1 inh inactive and PI4K2A block inactive.
For CC1=C/C(=C(\c2cc(C)c(O)c(Br)c2)c2ccccc2S(=O)(=O)O)C=C(Br)C1=O the results were Tb PGK inh inconclusive, PI5P4Ka inh -77, Pin1 inh inconclusive, PI4K2A block -69 and Tb PFK inh inconclusive.
`Cc1cc(N2CCN(C(=O)c3ccco3)CC2)n2nc(C)c(-c3ccccc3)c2n1` gave Tb PGK inh inactive, Pin1 inh inactive, PI4K2A block inactive and Tb PFK inh inactive.
For NC(=S)n1[nH]c(-c2ccc([N+](=O)[O-])cc2)c(N=Nc2cccc(Cl)c2)c1=O the results were Tb PGK inh inconclusive, PI5P4Ka inh -79, PI4K2A block inactive and Tb PFK inh inactive.
`O=C(Nc1ccc(Cl)cc1)N1CCCN(Cc2ccc(F)cc2)C1` gave Tb PGK inh inactive, Pin1 inh inactive, PI4K2A block inactive and Tb PFK inh inactive.
For COc1cc(/C=C(\C#N)C(=O)Nc2ccccn2)ccc1O the results were Tb PGK inh inactive, PI5P4Ka inh -52, Pin1 inh inactive, PI4K2A block inactive and Tb PFK inh inactive.
`C=CCN(C(=O)Cc1cccs1)c1nc(-c2ccc(S(C)(=O)=O)cc2)cs1` gave Tb PGK inh inactive, PI5P4Ka inh -62.7, Pin1 inh inactive, PI4K2A block inactive and Tb PFK inh inactive.
For O=C(Cn1cncn1)NCc1cccc2ccccc12 the results were Tb PGK inh inactive, PI5P4Ka inh inactive, Pin1 inh inconclusive, PI4K2A block inactive and Tb PFK inh inactive.
Screening O=Cc1cn(CC(=O)N2CCCc3ccccc32)c2ccccc12 returned Tb PGK inh inactive, PI5P4Ka inh -69.3, Pin1 inh inactive, PI4K2A block inactive and Tb PFK inh inactive.
For COc1cc(-c2ccc(Nc3ccccc3C(=O)O)c(OC)c2)ccc1Nc1ccccc1C(=O)O the results were Tb PGK inh inactive, PI5P4Ka inh -89, Pin1 inh inconclusive, PI4K2A block inactive and Tb PFK inh inactive.
For CCCCN(C(=O)c1cc(-c2ccco2)nc2ccccc12)c1c(N)n(CCC)c(=O)[nH]c1=O the results were Tb PGK inh inactive, PI5P4Ka inh -73.5, Pin1 inh inconclusive, PI4K2A block inactive and Tb PFK inh inconclusive.
For CSc1nc(N)nc(C(C)C)n1 the results were Tb PGK inh inactive, PI5P4Ka inh inactive, Pin1 inh inactive, PI4K2A block inactive and Tb PFK inh inactive.
O=C(N/N=C/c1ccc(OC(=O)c2ccccc2Cl)cc1)c1cc(O)cc(O)c1 was read as Tb PGK inh inconclusive, PI5P4Ka inh -66.4, PI4K2A block inactive and Tb PFK inh inactive.
Screening CCN(CC)C(=S)SSC(=S)N(CC)CC returned Tb PGK inh inactive, PI5P4Ka inh -77.5, Pin1 inh inactive, PI4K2A block inactive and Tb PFK inh inconclusive.
For N#Cc1cn(CC(=O)N2CCCc3ccccc32)c2ccccc12 the results were Tb PGK inh inactive, PI5P4Ka inh inactive, Pin1 inh inactive, PI4K2A block inactive and Tb PFK inh inactive.
For CC(=O)c1cccc(NC(=S)NC(=O)Cc2ccc(Cl)cc2)c1 the results were Tb PGK inh inactive, PI5P4Ka inh inactive, Pin1 inh inactive, PI4K2A block inactive and Tb PFK inh inactive.
`CCOc1ccc2nc(NC(=O)c3cccnc3)sc2c1` gave Tb PGK inh inactive, PI5P4Ka inh inactive, Pin1 inh inactive, PI4K2A block inactive and Tb PFK inh inactive.
`CCOC(=O)C1=C(C)N=c2sc(=Cc3cc(Cl)c(OCC(=O)O)c(Cl)c3)c(=O)n2C1c1cccc(OC)c1` (stereo unspecified) gave PI5P4Ka inh -74.0 and PI4K2A block inactive.
For Cc1n[nH]c(=S)n1/N=C/c1ccc(OCc2ccc(Cl)cc2Cl)cc1 the results were Tb PGK inh inactive, PI5P4Ka inh inactive, Pin1 inh inactive, PI4K2A block inactive and Tb PFK inh inactive.
`Cc1nc2ccc(S(=O)(=O)NC(C(=O)NCc3cccs3)C(C)C)cc2s1` (stereo unspecified) gave Tb PGK inh inactive, PI5P4Ka inh inactive, Pin1 inh inactive, PI4K2A block inactive and Tb PFK inh inactive.
O=C(CN1C2CCCC1CC(NC(=O)C1CCCCC1)C2)NCc1ccc(F)cc1 (stereo unspecified) was read as Tb PGK inh inactive, PI5P4Ka inh inactive, Pin1 inh inactive, PI4K2A block inactive and Tb PFK inh inactive.
Screening O=S(=O)(c1cccc2ccccc12)N1CCCCC1 returned Tb PGK inh inactive, PI5P4Ka inh inactive, Pin1 inh inactive, PI4K2A block inactive and Tb PFK inh inactive.
O=c1c(Cl)c(Cl)cnn1Cc1nnc(-c2ccccc2Br)o1 was read as Tb PGK inh inactive, PI5P4Ka inh -57, Pin1 inh inconclusive, PI4K2A block inactive and Tb PFK inh inactive.
Screening O=C(Nn1c(-c2ccncc2)nc2ccccc2c1=O)c1ccc(Br)cc1 returned Tb PGK inh inactive, PI5P4Ka inh inactive, Pin1 inh inactive, PI4K2A block inactive and Tb PFK inh inactive.
`COc1cc(-c2cc(-c3ccc(O)cc3)nc(N)c2C#N)ccc1O` gave Tb PGK inh inactive, PI5P4Ka inh -50.7, Pin1 inh inactive, PI4K2A block inactive and Tb PFK inh inactive.
Screening CC(C)(C)C1CCC(C(=O)Nc2ccccc2N2CCOCC2)CC1 (stereo unspecified) returned Tb PGK inh inactive, PI5P4Ka inh inactive, Pin1 inh inactive, PI4K2A block inactive and Tb PFK inh inactive.
For Cc1cccc(C(C)C)c1NC(=O)C1CN(S(=O)(=O)c2ccccc2)CCN1S(=O)(=O)c1ccccc1 (stereo unspecified) the results were Tb PGK inh inactive, PI5P4Ka inh inactive, Pin1 inh inactive, PI4K2A block inactive and Tb PFK inh inactive.
For Cc1ccc(NC(=O)Cn2ncc(Cl)c(Cl)c2=O)cc1S(=O)(=O)N1CCCCC1 the results were Tb PGK inh inactive, PI5P4Ka inh -57.8, Pin1 inh inactive, PI4K2A block inactive and Tb PFK inh inactive.
